High-throughput results (PubChem BioAssay)
Peg3 prom inh: Peg3 promoter-driven luciferase inhibitors, primary screen, cell-based, HeLa, luciferase luminescence; inhibition, % at 20 µM; hit rate 1.7% among 360,000; HeLa PEG-Prom luciferase reporter, overnight;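 active means inhibition of at least 50% at 20 µM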
PAX8 reporter: inhibitors of PAX8-driven TPO luciferase reporter, primary screen, RMG-I cells, single concentration | SteadyGlo, 24 h | inhibition, % at 12.6 µM | hit rate 1.2% among 360,000 | AID 652154, 2013;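 active means mean replicate inhibition at least 60% with every replicate also reaching 60%; inconclusive means only one of the two criteria is met; inactive means mean below 60% and not all replicates reaching 60%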;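 further: luciferase light reporting Pax8 driven TPO promoter activity; plate controls were median of neutral control wells for no effect and mitoxantrone controls for full effect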
ABHD5-PLIN5 inh: ABHD5-PLIN5 interaction inhibitors, primary screen, cell lysate, split luciferase complementation, luminescence. hit rate 0.78% among 360,000. inhibition, % at 4 µM. Split G. princeps luciferase complementation, 4 h;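 active means inhibition above the mean inhibition across every tested compound plus 3 SD, cut at about 22% in these data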;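 further: 0% = DMSO only wells and the 100% control is not disclosed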
Target sequence (Q00G26 whole entry, looked up): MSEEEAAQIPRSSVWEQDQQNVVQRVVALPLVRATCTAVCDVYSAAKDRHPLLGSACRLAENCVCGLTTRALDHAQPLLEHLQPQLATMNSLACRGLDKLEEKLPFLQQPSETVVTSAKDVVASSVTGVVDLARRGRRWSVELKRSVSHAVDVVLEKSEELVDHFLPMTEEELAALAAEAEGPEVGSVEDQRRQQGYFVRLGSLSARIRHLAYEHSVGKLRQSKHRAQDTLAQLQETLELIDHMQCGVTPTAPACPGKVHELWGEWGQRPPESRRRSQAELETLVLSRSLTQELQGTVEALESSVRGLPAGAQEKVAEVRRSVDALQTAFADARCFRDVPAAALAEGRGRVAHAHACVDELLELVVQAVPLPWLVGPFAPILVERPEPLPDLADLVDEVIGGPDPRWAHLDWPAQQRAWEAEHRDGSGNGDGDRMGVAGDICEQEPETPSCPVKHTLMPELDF
Target sequence (Q8WTS1 whole entry, looked up): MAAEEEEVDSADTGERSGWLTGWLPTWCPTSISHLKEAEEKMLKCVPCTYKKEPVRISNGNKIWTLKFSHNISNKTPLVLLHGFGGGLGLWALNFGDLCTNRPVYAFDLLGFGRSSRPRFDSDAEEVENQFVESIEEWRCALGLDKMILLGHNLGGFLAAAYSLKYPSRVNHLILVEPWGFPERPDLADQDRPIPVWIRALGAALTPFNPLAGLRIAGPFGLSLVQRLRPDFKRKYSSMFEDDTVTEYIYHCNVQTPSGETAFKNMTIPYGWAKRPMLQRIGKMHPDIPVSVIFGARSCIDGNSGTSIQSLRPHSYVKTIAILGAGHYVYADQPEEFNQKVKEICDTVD
Shn3 3UTR inh: reduction of Shn3 3'UTR firefly luciferase signal, primary screen, Schnurri-3 inhibitor project, cell-based, Clone20 osteoblasts, set 2 | Clone20 osteoblast Shn3 3'UTR firefly luciferase, 24 h | hit rate 0.52% among 360,000 | AID 588674, 2011 | inhibition, % at 12.5 µM;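 active means mean inhibition of at least 75% with every replicate also reaching 75%; inconclusive means mean inhibition at least 75% but some replicate below; inactive means mean inhibition below 75%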;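 further: 0% = median of neutral control wells and 100% = pilot-screen positive control compound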
TRPM1 prom inh: inhibitors of MITF-dependent TRPM1 promoter reporter, primary screen, cell-based, SK-MEL-5, single point, luciferase; SK-MEL-5 TRPM1 promoter luciferase, 24 h; inhibition, % at 12.5 µM; hit rate 0.83% among 330,000; AID 488899, 2010;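 active means mean inhibition across replicates of 60% or more, whatever share of single replicates reaches that level; inconclusive means some that reach 60%, reason not given; inactive means mean inhibition across replicates below 60%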
EWS-Fli block: EWS/Fli-driven NR0B1 reporter inhibitors, primary screen, A673 cells, NR0B1 luciferase, luminescence, MLPCN library. viability-normalised. inhibition, % at 12.6 µM. hit rate 0.67% among 350,000. AID 651661, 2012;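 active means mean inhibition of at least 50% after viability correction, with every replicate also passing that limit; inconclusive means mean reaches 50% but only one of two replicates passes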;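 further: firefly luciferase signal divided by Alamar Blue viability fluorescence both relative to DMSO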
An asterisk follows results filed as active; ? = inconclusive; . = not tested or not shown. Only some compounds are listed: those with a hit (about 3% of all), similar ones and a draw of the others.

SMILES	Peg3 prom inh	PAX8 reporter	ABHD5-PLIN5 inh	Shn3 3UTR inh	TRPM1 prom inh	EWS-Fli block
Cn1nnnc1SC1CC(=O)N(c2ccccc2)C1=O (stereo not drawn)	14	-8	8	-1	-4	-3
CCCNC(=O)[C@@]1(c2ccc([N+](=O)[O-])cc2)CC(=O)N(CC23CC4CC(CC(C4)C2)C3)[C@@H]1c1ccc(CO)cc1I	.	105*	.	.	.	42
CN(C)CCCN(C(=O)c1ccc(S(=O)(=O)N(C)C)cc1)c1nc2cc3c(cc2s1)OCO3	-12	4	4	11	13	-6
COc1ccc2ccccc2c1-c1sc(Nc2ccccc2)n[n+]1-c1ccc(F)cc1	87*	5	5	3	5	28
CCOC(=O)c1nc(NNC(=O)c2ccc([N+](=O)[O-])cc2)sc1C	68*	54	1	31	27	-18
O=C(NCC[C@@H]1CC[C@@H](NC(=O)C2CCOCC2)[C@@H](CO)O1)Nc1ccc(Cl)cc1	.	-7	.	.	.	-4
O=C(/C=C/c1ccccc1)CCN1CCOCC1	92*	29	14	31	-3	15
C/C=C/c1ccc2c(c1)O[C@@H](CN(C)C(=O)Nc1ccc(C(F)(F)F)cc1)[C@H](C)CN([C@H](C)CO)S2(=O)=O	.	.	.	.	.	24
COc1cccc2c(N/N=C/c3ccccc3)cc(C)nc12	11	-6	1	-1	5	6
O=C(C1CCC1)N1CC(=O)N2[C@@H](CO)[C@H](c3ccc(C#Cc4cccc(F)c4)cc3)[C@@H]2C1	.	-5	.	.	.	-4
COc1ccc(NC(=O)Cc2csc(NC(=O)Nc3ccccc3OC)n2)c(OC)c1	15	26	-4	7	3	4
C[C@@H]1CCCCO[C@@H](CN(C)C(=O)Nc2ccc(C(F)(F)F)cc2)[C@@H](C)CN([C@H](C)CO)C(=O)c2cc(NC(=O)Nc3ccc(F)cc3)ccc2O1	.	.	.	.	.	6
O=[N+]([O-])c1ccc(-c2csc(N3CCc4ccccc4C3)n2)cc1	-17	-44	8	-25	-19	.
C[C@@H]1CN([C@H](C)CO)C(=O)c2cc(NC(=O)Nc3ccc(F)cc3)ccc2O[C@@H](C)CCCCO[C@H]1CN(C)Cc1ccc(C(F)(F)F)cc1	.	107*	.	.	.	70*
Cc1ccc(C(=O)NCCN2C3=NC[C@@H](Cc4ccccc4)N3C[C@H]2Cc2ccc(O)cc2)cc1Br	79*	17	16	12	-13	46
Cn1nc(C(F)(F)F)c(-c2ccc(Br)cc2)c1NC(=O)Nc1ccc(F)cc1F	51*	-8	-11	.	9	9
Cc1ccc(S(=O)(=O)N2CCC(C(=O)N/N=C/c3cccnc3)CC2)cc1	52*	24	-4	10	8	.
COc1ccc(-n2c(O)c(/C=N/NS(=O)(=O)c3ccc(C)cc3)c3ccccc3c2=O)cc1OC	3	.	-3	-1	3	.
CNC[C@@H](C)NC[C@@H](Cc1ccccc1)NCCc1ccccc1	-1	-9	2	17	-18	11
COc1cc2c3nnc(-c4ccc(F)cc4)c-3cn(Cc3ccccc3)c2cc1OC	103*	69*	-2	24	.	42
Cc1cc(-c2csc(NC(=O)c3ccc(C#N)cc3)n2)c(C)n1Cc1ccco1	2	121*	13	-20	13	-3
c1ccc(-c2nnc(N3CCN(c4ccccn4)CC3)c3ccccc23)cc1	37	32	2	36	12	.
C=CC[C@H](CC(=O)N(CCO)Cc1ccccc1)C(=O)N[C@H](COC(=O)[C@@H](CC=C)Cc1ccc(F)cc1)Cc1ccccc1	29	80*	12	1	2	0
CCN=C1S/C(=C\c2cc(OCC)c(O)cc2Br)C(=O)N1CC	51*	7	-13	13	-15	.
Cc1ccc(NCC(=O)c2ccccc2)cc1Cl	14	.	-9	-61	-9	.
SMILES	Peg3 prom inh	PAX8 reporter	ABHD5-PLIN5 inh	Shn3 3UTR inh	TRPM1 prom inh	EWS-Fli block
CCCCCCCCC(c1nc2ccccc2[nH]1)N1CCN=C1c1cc2ccccc2[nH]1 (stereo not drawn)	100*	27	0	16	.	38
C[C@@H]1CN([C@@H](C)CO)C(=O)Cc2cc(NC(=O)CCCCCC(=O)Nc3ccccc3N)ccc2O[C@H]1CN(C)Cc1ccc(C(F)(F)F)cc1	.	23	.	.	.	31
C#CCOCCOCCOCCNc1nc(N2CCN(C(=O)CCCCCCCCCCNC(=O)[C@H](CCCCN)n3cc(CCCC(=O)O)nn3)CC2)nc(N2CCN(C(=O)CCCCCCCCCCNC(=O)[C@H](CCCN=C(N)N)n3cc(C[C@@H](C)CC)nn3)CC2)n1	-8	.	45*	15	30	.
C[C@@H]1CCCCO[C@H](CN(C)Cc2ccncc2)[C@H](C)CN([C@@H](C)CO)C(=O)c2cc(NC(=O)NC3CCCCC3)ccc2O1	.	83*	.	.	.	56*
CCOC(=O)c1[nH]c(C)c(C(=O)/C=C/c2ccc(C(=O)O)cc2)c1C	7	-4	7	-5	-3	2
COc1cccc(C#Cc2ccc3c(c2)[C@@H]2[C@@H](CCN2C(C)=O)[C@@H](CO)N3)c1	.	-8	.	.	.	-8
COc1ccc2c(c1)c1ccc3c(c1n2C)C(=O)C=CC3=O	104*	11	20	96*	92*	60*
CCOc1ccc(S(=O)(=O)NCc2ccncc2)cc1	4	.	4	90*	9	.
COc1ccc(NC(=O)Nc2ccc3c(c2)C(=O)N([C@H](C)CO)C[C@H](C)[C@@H](CN(C)C(=O)Nc2cccc4ccccc24)O3)cc1	.	0	.	.	.	-3
CCCC[C@@H](CNC)NC[C@H](Cc1ccc(O)cc1)NCCc1ccc(OCC)cc1	97*	53	-2	17	96*	24
C[C@H]1CN([C@@H](C)CO)C(=O)c2cccc(NC(=O)C3CCOCC3)c2O[C@H]1CN(C)C(=O)Nc1ccccc1	.	1	.	.	.	0
C[C@H](CO)N1C[C@H](C)[C@@H](CN(C)S(=O)(=O)c2ccc(F)cc2)Oc2ccc(NC(=O)Nc3cccc4ccccc34)cc2CC1=O	.	4	.	.	.	1
Cc1ccc(S(=O)(=O)Nc2ccc3c(c2)C(=O)N([C@@H](C)CO)C[C@@H](C)[C@@H](CN(C)Cc2ccc(C(F)(F)F)cc2)OCCCC[C@H](C)O3)cc1	.	87*	.	.	.	28
COc1ccc(S(=O)(=O)N(C)C[C@H]2OCc3ccccc3-c3ccccc3C(=O)N([C@@H](C)CO)C[C@H]2C)cc1	.	.	.	.	.	6
COc1ccc(CCNC(=O)c2cc3c(=O)n4ccccc4nc3n(Cc3ccco3)c2=N)cc1OC	73*	-6	22	-37	0	.
C=CCN1C(=O)[C@@]2(O[C@@H](CCn3cc(CCO)nn3)[C@H]([Si](C)(C)c3ccc(OC)cc3)[C@H]2C)c2cc(NC(=O)c3ccc(OC)cc3)ccc21	.	12	.	.	.	-11
